{"source": "PubChem BioAssay (NCATS)", "note": "Records with an inconclusive call do not appear. Entries that show only a call come without a potency. Activity calls are given as the source filed them. Calls come from the whole dose curve; as a rule, active = well fitted curve in the direction sought with a large enough effect; inconclusive = small, poorly fitted or top-dose-only effect, or another doubt; inactive = no such curve, though single readings can be large; an effect the other way counts as inactive or inconclusive."}
{"experiment": "qHTS to identify inhibitors of the type 1 interferon - major histocompatibility complex class I in skeletal muscle: primary screen against the NCATS Pharmaceutical Collection (AID 1347407);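 note: luminescence of HiBiT knocked into endogenous HLA-B as interferon-induced MHC class I level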", "details": "human skeletal muscle cells, IFN-b-induced MHC-I HiBiT luminescence, 24 h; series mostly up to 45.9 µM", "outline": "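Compounds […] were added to CRISPR-engineered HLA-B-HiBiT C25cl48 human myoblasts with 4.0 ng/ml IFN-beta. After 24 hrs at 37 C, cells were lysed and HiBiT luminescence measured.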"}
{"smiles": "Cc1c(C)c2c(c(C)c1O)CCC(C)(COc1ccc(CC3SC(=O)NC3=O)cc1)O2", "note": "(centres undefined)", "outcome": "inactive"}
{"smiles": "Cc1ccc(-n2nc(C(C)(C)C)cc2NC(=O)Nc2ccc(OCCN3CCOCC3)c3ccccc23)cc1", "outcome": "inactive"}
{"smiles": "CNC(=O)c1ccccc1Sc1ccc2c(/C=C/c3ccccn3)n[nH]c2c1", "outcome": "inactive"}
{"experiment": "qHTS to identify inhibitors of the type 1 interferon - major histocompatibility complex class I in skeletal muscle: primary screen against the NCATS Mechanism Interrogation Plate v5.0 (MIPE) Libary (AID 1347411); note: nearly all actives have a fitted effect of over 65% in size; note: potency is the fitted concentration of half-maximal effect", "details": "iHSKM cells + IFN-b, HiBiT-tagged MHC-I luminescence, 24 h; series mostly up to 45.8 µM", "outline": "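Seed engineered human myoblasts (HLA-B HiBit) in medium without dexamethasone containing 4 ng/ml IFN-beta; after 1 hr add compound titrations (top 46 uM final). Incubate 24 hrs at 37 C, lyse 10 min with HiBiT reagent, read luminescence.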"}
{"smiles": "Cc1cc2c(F)c(Oc3ncnn4cc(OC[C@@H](C)O)c(C)c34)ccc2[nH]1", "Potency": "inactive"}
{"smiles": "CCN(CC)CCCC(C)Nc1nc(C)cc(Nc2ccc3nc(C)cc(N)c3c2)n1", "note": "(centres undefined)", "Potency": "inactive"}
{"smiles": "C[C@]1(c2nc3c(C(N)=O)cccc3[nH]2)CCCN1", "Potency": "inactive"}
{"smiles": "CCN(c1ccccc1)c1cc(NC)[n+](C)c(C)n1", "Potency": "inactive"}
{"smiles": "O=C(O)[C@@H](c1ccc(OCc2ccc3ccccc3n2)cc1)C1CCCC1", "Potency": "inactive"}
{"smiles": "Cc1cc([C@@H](C)Nc2ccccc2C(=O)O)c2nc(N3CCOCC3)cc(=O)n2c1", "Potency": "inactive"}
{"smiles": "CS(=O)(=O)Oc1ccc2c(NC(N)=O)c(C(=O)c3ccc(Cl)cc3Cl)oc2c1", "Potency": "inactive"}
{"smiles": "NC(=O)c1ccc(-c2nc(-c3ccc4c(c3)OCO4)c(-c3ccccn3)[nH]2)cc1", "Potency": "inactive"}
{"smiles": "CCCCCCCc1ccc(CCc2cccc(O)c2C(=O)O)cc1", "Potency": "inactive"}
{"smiles": "Cc1c(C)c2c(c(C)c1O)CCC(C)(COc1ccc(CC3SC(=O)NC3=O)cc1)O2", "note": "(centres undefined)", "Potency": "inactive"}
{"smiles": "Cc1cccc(-c2nn(C(=S)Nc3ccccc3)cc2-c2ccnc3ccccc23)n1", "Potency": "inactive"}
{"smiles": "Cc1c(CCOc2ccc(C(=O)O)cc2)c2cc(Cl)ccc2n1C(c1ccccc1)c1ccccc1", "Potency": "inactive"}
{"smiles": "N#Cc1ccc(C(c2ccc(C#N)cc2)n2cncn2)cc1", "Potency": "inactive"}
{"smiles": "Cn1c(=O)c(F)c(Nc2ccc(I)cc2F)c2c(=O)n(C[C@@H](O)CO)cnc21", "Potency": "inactive"}
{"smiles": "CNC(=O)c1ccc(N2C(=S)N(c3ccc(C#N)c(C(F)(F)F)c3)C(=O)C2(C)C)cc1F", "Potency": "inactive"}
{"smiles": "OC[C@H](Cc1ccccc1)Nc1nc(Oc2ccc3c(c2)CCC3)nc2c1ncn2Cc1ccc(-c2ccccc2)cc1", "Potency": "inactive"}
{"smiles": "COc1ccc(-c2c(-c3ccc(O)cc3O)n[nH]c2C)cc1", "Potency": "inactive"}
{"smiles": "Cc1ccc(-n2nc(C(C)(C)C)cc2NC(=O)Nc2ccc(OCCN3CCOCC3)c3ccccc23)cc1", "Potency": "inactive"}
{"smiles": "Nc1ncnc2nc(-c3ccc(N4CCOCC4)nc3)cc(-c3cccc(Br)c3)c12", "Potency": "inactive"}
{"smiles": "Cc1ccnc(NS(=O)(=O)c2ccc(NC(=O)Nc3ccc(S(=O)(=O)Nc4nccc(C)n4)cc3)cc2)n1", "Potency": "inactive"}
{"smiles": "CC(C)(C)OC(=O)CN(Cc1ccc(Cl)cc1)Cc1ccc([N+](=O)[O-])s1", "Potency": "inactive"}
{"smiles": "CC(c1cc2ccccc2s1)N(O)C(N)=O", "note": "(centres undefined)", "Potency": "inactive"}
{"smiles": "Cc1cc(-c2ccc(CC(=O)Nc3ccc(-c4cccnc4)cc3)cc2)ccn1", "Potency": "inactive"}
{"smiles": "Fc1ccc(Cl)cc1-c1nc(Nc2ccncc2)c2nccnc2n1", "Potency": "inactive"}
{"smiles": "NC(=O)c1ccc(I)c([N+](=O)[O-])c1", "Potency": "inactive"}
{"smiles": "Nc1nc2[nH]cc(CCc3ccc(C(=O)N[C@@H](CCC(=O)O)C(=O)O)cc3)c2c(=O)[nH]1", "Potency": "inactive"}
{"smiles": "NC(=O)c1ccc(-c2nc(-c3ccc4c(c3)OCCO4)c(-c3ccccn3)[nH]2)cc1", "Potency": "inactive"}
{"smiles": "COc1ccc(COc2cc3oc(=O)c4cc(C(C)O)ccc4c3cc2OC)cc1", "note": "(centres undefined)", "Potency": "inactive"}
{"smiles": "CN[C@@H](C)C(=O)N[C@H]1CCCC[C@H]2CC[C@@H](C(=O)N[C@@H](c3ccccc3)c3cn(CCCCc4ccc(CCCCn5cc([C@@H](NC(=O)[C@@H]6CC[C@@H]7CCCC[C@H](NC(=O)[C@H](C)NC)C(=O)N76)c6ccccc6)nn5)cc4)nn3)N2C1=O", "Potency": "3.3 µM (active)"}
{"smiles": "CCC(=O)N[C@H]1CC[C@H](C(=O)N(C)c2ccc(-c3nc4ccccc4o3)cc2)C1", "Potency": "inactive"}
{"smiles": "CCCn1c(=O)c2[nH]c(C34CC5CC3C[C@@H](C5)C4)nc2n(CCC)c1=O", "Potency": "inactive"}
{"smiles": "NC(=O)C1CCCc2c1[nH]c1ccc(Cl)cc21", "note": "(centres undefined)", "Potency": "inactive"}
{"smiles": "O=c1ncn2nc(Sc3ccc(F)cc3F)ccc2c1-c1c(Cl)cccc1Cl", "Potency": "inactive"}
{"smiles": "COc1ccc(CC2=NN3C([C@@H](CCc4ccccc4)[C@@H](C)O)=NC(C)C3C(=O)N2)cc1OC", "note": "(some centres undefined)", "Potency": "inactive"}
{"smiles": "Nc1cccc(S(=O)(=O)N2CCCN(S(=O)(=O)c3ccc4c(c3)OCCO4)CC2)c1", "Potency": "inactive"}
{"smiles": "c1ccc(-c2nn3c(c2-c2ccnc4cc(OCCN5CCOCC5)ccc24)CCC3)nc1", "Potency": "inactive"}
